Among all 320,000 compounds or so, about 1,000 (0.31%) were called active.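 Rule for the calls: active = activation above the mean of all tested compounds plus 3 SD, cutoff set per screening run (cut at about 20% in these data); inactive = the rest.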 The list comes from a sample in which actives are over-represented; it also holds similar structures and randomly drawn compounds.
Target: Oxytocin receptor (Homo sapiens) (UniProt P30559)
Test: oxytocin receptor activation by calcium flux – fluorescence, CHO-OTR cells, Fluo-8 calcium, primary screen (AID 2435);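 note: peak over basal fluorescence ratio from a 100 s FLIPR kinetic read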
Settings: Fluo-8 calcium fluorescence, at 3 µM, stronger effect = higher value, normalized: DMSO 0%, oxytocin 100%

Chain of Oxytocin receptor (Homo sapiens) (P30559 whole entry, looked up): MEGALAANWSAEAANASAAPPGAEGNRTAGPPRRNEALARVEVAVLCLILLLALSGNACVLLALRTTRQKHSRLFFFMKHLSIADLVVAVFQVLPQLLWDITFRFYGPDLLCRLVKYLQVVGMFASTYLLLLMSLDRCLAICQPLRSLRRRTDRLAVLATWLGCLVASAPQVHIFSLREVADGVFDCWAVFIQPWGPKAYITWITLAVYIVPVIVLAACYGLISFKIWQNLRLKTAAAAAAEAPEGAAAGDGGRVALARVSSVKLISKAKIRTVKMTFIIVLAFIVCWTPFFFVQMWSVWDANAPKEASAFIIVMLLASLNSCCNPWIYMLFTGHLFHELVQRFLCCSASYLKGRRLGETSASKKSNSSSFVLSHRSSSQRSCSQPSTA

Row | Structure (SMILES) | activation
1 | CCC(C(=O)Nc1ccc2c(c1)OCCO2)c1ccccc1 (stereo not given) | 0.44% (inactive)
2 | CCOC(=O)N1CCN(CCC(=O)Nc2ccccc2)CC1 | -0.17% (inactive)
3 | CCc1ccc(C2N3CC4([N+](=O)[O-])CN2CC([N+](=O)[O-])(C3)C4(C)C)cc1 (stereo not given) | -1.26% (inactive)
4 | COc1cc(OC)c2ccc(=O)oc2c1C(CCN1CCN(c2ccccc2)CC1)c1ccc2c(c1)OCO2 (stereo not given) | -1.49% (inactive)
5 | CCCCCN(C(=O)CCC(=O)OCC(=O)NCc1ccc(OC)cc1)c1c(N)n(CCCC)c(=O)[nH]c1=O | -0.95% (inactive)
6 | COc1cc(/C=C2/SC(=S)N(Cc3ccccc3)C2=O)cc(OC)c1O | 23.8% (active)
7 | CCCC(=O)NC(=S)Nc1ccc(CN2CCOCC2)cc1 | 1% (inactive)
8 | Cc1ccc(CNC(=O)c2c(-c3ccccc3)noc2C)cc1 | -1.84% (inactive)
9 | CC(/C=C/c1ccccc1)=N\NC(=O)C1CC1(C)c1ccccc1 (stereo not given) | -2.09% (inactive)
10 | c1ccc(-c2cc3c(NCC4COc5ccccc5O4)ncnc3s2)cc1 (stereo not given) | -2.32% (inactive)
11 | O=C(O)c1ccc2c3c(cccc13)C(=O)N(OS(=O)(=O)c1ccccc1)C2=O | 0.06% (inactive)
12 | Cc1ccc(-c2nn(-c3ccccc3)cc2C(=O)NC2CCC(O)CC2)cc1 (stereo not given) | 0.66% (inactive)
13 | O=C(Cc1ccc(Cl)cc1)NC(=S)Nc1ccccc1O | 55.4% (active)
14 | O=C(NC(Nc1nc2ccc([N+](=O)[O-])cc2s1)(C(F)(F)F)C(F)(F)F)c1ccccc1 | 20% (active)
15 | O=C(CCCN=C1NS(=O)(=O)c2ccccc21)OCC(=O)c1ccc(F)c(F)c1 | 30.8% (active)
16 | CC(=O)c1ccc(NC(=O)c2sc3nc4n(c(=O)c3c2C)CCCCC4)cc1 | 7.14% (inactive)
17 | Cc1ccc(C(=O)Cc2nnc(C)s2)cc1 | -0.26% (inactive)
18 | Cc1cc(N)n2nc(-c3ccc(C(C)(C)C)cc3)cc2n1 | -1.18% (inactive)
19 | Cc1cccn2c(=O)c(/C=C(\C#N)C(N)=O)c(N3CCCCCC3)nc12 | -2.52% (inactive)
20 | Nc1c(C(=O)c2cccs2)sc2nsc(SCCN3CCCCC3)c12 | 50.2% (active)
21 | CCCCC(=O)NNC(=S)NC(=O)C(c1ccccc1)c1ccccc1 | 68.1% (active)
22 | CN(CC(=O)Nc1ccc(OC(F)(F)F)cc1)C(=O)C1CCC1 | 3.13% (inactive)
23 | O=C(O)/C=C/c1ccc(OCCCF)cc1 | 0.01% (inactive)

Row | Structure (SMILES) | activation
24 | Cc1cc(NC(=O)CCN2CCN(Cc3ccccc3)CC2)ccc1Br | 23.2% (active)
25 | CCc1ccc(NC(=O)Cn2nnc(C(=O)NCc3ccc(OC)cc3)c2N)cc1 | 0.62% (inactive)
26 | COCCC(=O)Nc1ccc2c(c1)CN(C(=O)CCOC)CC2 | 0.4% (inactive)
27 | O=C(NCc1cccnc1)C12CC3CC(CC(C3)C1)C2 | -0.43% (inactive)
28 | CCc1cccc(CC)c1NC(=O)COc1ccccc1C(=O)c1cc(C#N)c(=O)n(C2CCCCC2)c1 | 2.32% (inactive)
29 | COc1ccc(C(=O)NC(=S)NNC(=O)c2c(-c3ccccc3)noc2C)cc1 | 46.7% (active)
30 | Cc1cccc(CN2CCC(CNC(=O)Nc3ccc(F)c(Cl)c3)CC2)c1 | 28.2% (active)
31 | OCCCC1CCCCN1Cc1nc(Cc2ccccc2Cl)no1 (stereo not given) | 1.04% (inactive)
32 | COc1cc(OC)c(-n2c(C)cc(C=O)c2C)cc1Cl | -0.29% (inactive)
33 | CCS(=O)(=O)N1CCCC(C(=O)NCCCN(C)Cc2ccccc2)C1 (stereo not given) | -0.22% (inactive)
34 | CCCCOc1ccc(CON(C(C)=O)C(C)=O)cc1Cl | -0.28% (inactive)
35 | CCCc1ccc(OCC(=O)NNC(=S)NC(=O)c2ccco2)cc1 | 31.6% (active)
36 | COc1ccc(OCCCn2cccc2/C=C2/C(=N)N3OC(C)=CC3=NC2=O)cc1 | 1.35% (inactive)
37 | Cc1nn(Cc2ccccc2)c(C)c1CNC(=O)c1ccc(F)c(S(=O)(=O)N2CCOCC2)c1 | 3.05% (inactive)
38 | Cc1c(Br)c([N+](=O)[O-])nn1CC(=O)Nc1sc2c(c1C(=O)OC(C)C)CCC(C)C2 (stereo not given) | 0.81% (inactive)
39 | O=C(COc1ccc(Cl)cc1)NC(=S)Nc1ccccc1N1CCOCC1 | -0.94% (inactive)
40 | CCOc1ccc(C2=CC(c3ccccc3)n3ncnc3N2)cc1 (stereo not given) | -2.25% (inactive)
41 | O=C(NCc1ccccc1)C(c1ccccc1)N(C(=O)c1csnn1)c1ccc(F)cc1 (stereo not given) | 1.2% (inactive)
42 | COC(=O)c1ccc(COC(=O)C2CCN(S(=O)(=O)c3c(Cl)cccc3Cl)CC2)o1 | 0.45% (inactive)
43 | CCOc1cc(/C=C/c2nc3ccccc3c(=O)[nH]2)cc(Br)c1OC | 0.74% (inactive)
44 | CCCc1nc2ccccc2c(C(=O)OCc2nnc(-c3cc(OC)c(OC)c(OC)c3)o2)c1CC | 0.34% (inactive)
45 | Cc1onc(-c2ccccc2)c1C(=O)NNC(=S)NC(=O)c1ccc(F)cc1 | 32.9% (active)
46 | NC(=O)C1=C[C@@H](c2csc3ccccc23)C[C@@H](OCc2ccc(CO)cc2)O1 | 5% (inactive)

Row | Structure (SMILES) | activation
47 | COc1ccc([N+](=O)[O-])cc1NCC(=O)c1ccc(C)cc1 | -1.36% (inactive)
48 | CC(=O)Oc1ccccc1C(=O)Nc1ncc([N+](=O)[O-])s1 | 20% (active)
49 | Cc1oc2nc(SCC(=O)Nc3ccc(S(N)(=O)=O)cc3)nc(NC(=O)c3ccccc3)c2c1C | 0.48% (inactive)
50 | CN(C)CCCN(C(=O)c1ccc(S(=O)(=O)N2CCCCCC2)cc1)c1nc2cc3c(cc2s1)OCCO3 | 3.02% (inactive)
51 | COC(=O)CN(c1nc(C)c(Cl)c(OC)n1)S(=O)(=O)c1ccc(C)cc1 | -1.64% (inactive)
52 | C/C(=N/NS(=O)(=O)c1ccccc1)c1ccc(NC(=O)C(F)(F)F)cc1 | -0.88% (inactive)
53 | CCN(Cc1ccccc1)C(=O)CSc1nc(C)cc2c1C(=O)OC2 | 1.04% (inactive)
54 | CCCCc1nc(NCCN)c(C#N)c2c1CSC(C)(C)C2 | 7.89% (inactive)
55 | CN(CC(=O)NCc1ccc(Cl)cc1)S(=O)(=O)c1cccs1 | 0.76% (inactive)
56 | COC(=O)c1nn(-c2cccc(Cl)c2)ccc1=O | 0.3% (inactive)
57 | Cc1nc(-c2ccc(Cl)cc2)sc1C1(C)CC(c2ccccc2F)=NO1 (stereo not given) | -0.58% (inactive)
58 | CCOc1cc(-c2cc(-c3ccc(NC(C)=O)cc3)nc(N)c2C#N)ccc1O | 1.58% (inactive)
59 | COc1ccccc1NC(=O)/C=C/C(N)=O | 0.46% (inactive)
60 | O=S(=O)(c1cccc(Cn2nnc(-c3ccc(F)cc3)n2)c1)N1CCOCC1 | 18.4% (inactive)
61 | CCN(CC)CCCNC(=O)CCc1ccccc1 | -0.47% (inactive)
62 | Cc1nc(C(=O)NCc2ccccc2)sc1C1(C)CC(c2cccnc2)=NO1 (stereo not given) | 21.7% (active)
63 | Cc1ccccc1NC(=O)NCC1CCN(Cc2cccc(Cl)c2)CC1 | 1.57% (inactive)
64 | CC1CCCN(CCCNC(=O)CN2C(=O)COc3ccc(S(=O)(=O)N4CCOCC4)cc32)C1 (stereo not given) | 0.7% (inactive)
65 | Cc1ccc(O)c(NC(=S)NC(=O)COc2ccc(Br)cc2)c1 | 51.9% (active)
66 | Cc1ccc(S(=O)(=O)N(C)C)cc1NC(=O)C1Cc2ccccc2CN1C(=O)c1ccco1 (stereo not given) | -0.61% (inactive)
67 | Cc1cccc(NC(=O)C(C)N2C(=O)C3C4CC(C(Br)C4Br)C3C2=O)c1 (stereo not given) | 8.44% (inactive)
68 | CCOC(=O)Cn1c(=O)oc2cc(S(=O)(=O)N(C)Cc3ccco3)ccc21 | 1.29% (inactive)
69 | COc1cccc(CNC(=O)c2nnn(CC(=O)Nc3cc(Cl)ccc3C)c2N)c1 | 2.37% (inactive)

Row | Structure (SMILES) | activation
70 | CC(C)(c1ccccc1)c1ccc(OCCN)cc1 | 20.2% (active)
71 | CCCCCCCCCCOC(=O)Cn1c(COc2ccc(C)cc2)[n+](C)c2ccccc21 | -1.93% (inactive)
72 | CC(C)(C)NCC(O)COc1cccc2[nH]c(=O)[nH]c12 (stereo not given) | -0.01% (inactive)
73 | COc1ccccc1OCCNCC(O)COc1cccc2[nH]c3ccccc3c12 (stereo not given) | 20.7% (active)
74 | CCOc1ccc(CCNC(=O)C2CCN(c3ccc(N4CCOCC4)nn3)CC2)cc1OCC | -0.01% (inactive)
75 | COc1cc(OC)cc(C(=O)NCC(=O)OCC(=O)NC(C)CCc2ccccc2)c1 (stereo not given) | -0.13% (inactive)
76 | CCOc1ccc(S(=O)(=O)Nc2ccc(S(=O)(=O)Nc3cc(OC)ccc3OC)cc2)cc1 | 5.31% (inactive)
77 | Cn1c2ccccc2c(=O)c2c(=O)n(Cc3ccco3)c(COc3ccccc3)nc21 | 1.8% (inactive)
78 | Cc1nc(CN2CCN(C(=O)CCc3nnc(Cc4c[nH]c5ccccc45)o3)CC2)cs1 | -0.27% (inactive)
79 | C=CCNC(=O)/C=C/c1ccc(C(C)C)cc1 | -2.22% (inactive)
80 | O=c1c2ccccc2nc2n1C(CSc1ccc(F)cc1)CN2 (stereo not given) | 0.69% (inactive)
81 | COc1cccc2cc(S(=O)(=O)c3ccc(C)cc3)/c(=N/NS(=O)(=O)c3ccc(C)cc3)oc12 | -0.02% (inactive)
82 | NS(=O)(=O)c1ccc(CNC(=O)c2cccc(S(=O)(=O)N3CCc4ccccc43)c2)cc1 | -0.73% (inactive)
83 | CC(Oc1ccc2ccccc2c1)C(=O)NNC(=S)NC(=O)c1ccco1 (stereo not given) | 33.9% (active)
84 | COc1ccc(C(=O)NC(=S)NC2CCCCC2)cc1 | -1.13% (inactive)
85 | O=C(O)CCn1c(O)c(C=C2N=c3ccccc3=N2)sc1=S | 0.13% (inactive)
86 | Cc1ccc2c(c1)N(CC(=O)N1CCCc3ccccc31)C(=O)C(C)O2 (stereo not given) | -1.51% (inactive)
87 | COCC(C)NC(=O)CSc1nc2nn(-c3ccccc3)c(=O)c-2c2n1CCCCC2 (stereo not given) | -0.74% (inactive)
88 | O=C1/C(=C\c2ccsc2)NC(=S)N1c1ccccc1 | 0.14% (inactive)
89 | O=C(Cn1c(-c2ccc(Cl)cc2)noc1=O)N1CCN(c2ccccc2F)CC1 | 2.36% (inactive)
90 | Cc1ccc(NC(=O)C(CC(=O)O)C2CCCO2)c(C)c1 (stereo not given) | -0.43% (inactive)

From PubChem BioAssay AID2435 (The Scripps Research Institute Molecular Screening Center, 2010)
